Measured values as given in PubChem BioAssay AID1942 (Johns Hopkins Ion Channel Center, 2009).
Out of some 2,400 compounds screened, about 580 (24%) were called active. These entries were drawn from the full list. Unmarked numbers belong to inactive results.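 How the source made its calls: active means activity change at or above the mean plus 3 SD of buffer wells without dofetilide, per plate; inactive means the rest.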

What follows are molecules tested against Potassium voltage-gated channel subfamily KQT member 2 (Rattus norvegicus) (UniProt O88943) (assay: KCNQ2 potentiation in CHO cells – cell-based, FluxOR thallium flux, counter-screen for hERG block protector project, confirmation (AID 1942;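 further: normalized value minus buffer-control mean plus three SD of buffer wells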)). Conditions: FluxOR thallium flux fluorescence, at 10 µM, active compounds read high.
Chain of Potassium voltage-gated channel subfamily KQT member 2 (Rattus norvegicus) (O88943 whole entry, looked up): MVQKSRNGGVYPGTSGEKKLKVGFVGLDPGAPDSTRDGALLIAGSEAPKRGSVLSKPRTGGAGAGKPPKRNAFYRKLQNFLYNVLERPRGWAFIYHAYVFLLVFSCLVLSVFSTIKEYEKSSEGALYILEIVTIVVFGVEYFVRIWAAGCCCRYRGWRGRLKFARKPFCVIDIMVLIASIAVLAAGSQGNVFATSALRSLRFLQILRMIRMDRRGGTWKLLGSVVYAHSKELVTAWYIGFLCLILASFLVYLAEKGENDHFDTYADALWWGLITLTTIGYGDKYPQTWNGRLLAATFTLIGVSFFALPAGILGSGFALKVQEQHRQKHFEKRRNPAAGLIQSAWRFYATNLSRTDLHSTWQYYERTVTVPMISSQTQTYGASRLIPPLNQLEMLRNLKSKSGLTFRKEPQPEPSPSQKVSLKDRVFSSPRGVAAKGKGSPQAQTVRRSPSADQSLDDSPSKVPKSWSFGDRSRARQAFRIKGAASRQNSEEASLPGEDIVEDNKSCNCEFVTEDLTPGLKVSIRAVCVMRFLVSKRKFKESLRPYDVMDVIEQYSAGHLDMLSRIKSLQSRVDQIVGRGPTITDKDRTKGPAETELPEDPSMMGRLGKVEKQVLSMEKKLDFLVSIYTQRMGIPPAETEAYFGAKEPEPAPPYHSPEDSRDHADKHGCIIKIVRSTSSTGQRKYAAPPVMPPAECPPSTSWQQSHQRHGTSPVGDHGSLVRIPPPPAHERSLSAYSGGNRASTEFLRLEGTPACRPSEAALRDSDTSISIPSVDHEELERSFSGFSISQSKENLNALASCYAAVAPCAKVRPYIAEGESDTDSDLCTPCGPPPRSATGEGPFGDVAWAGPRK
In the case of `COc1ccc(NC(=O)C(=O)NNC(=O)c2cccs2)c(OC)c1`, the activity change, less the hit threshold is reported as 30.8% (active). `COc1ccc(S(=O)(=O)n2nc(C)c(S(=O)(=O)N3CCOCC3)c2C)cc1OC` was tested, and the activity change, less the hit threshold was -19%. `Cc1cc(NC(=O)/C(C#N)=C/c2ccco2)n(-c2ccccc2)n1` showed an activity change, less the hit threshold of -20.2%. For `S=c1nc(C2CCCCC2)[nH]c2ccccc12`, the activity change, less the hit threshold was 4.1% (active). `CCOC(=O)C(C)Sc1nc2c(c(-c3cccs3)c1C#N)CCC2` (configuration not stated) gave an activity change, less the hit threshold of -15.1%. `CNC(=O)CSc1nnc(-c2ccco2)n1-c1ccccc1` showed an activity change, less the hit threshold of -16.7%. For `FC(F)(F)c1cnc2c(c1)[nH]c(=S)n2-c1ccc(Cl)cc1`, the activity change, less the hit threshold was -2.4%. Molecule `O=c1c2ccccc2nc(-c2ccccc2)n1O` has an activity change, less the hit threshold of -9.4%. With `COc1ccc([N+](=O)[O-])cc1N(CC(=O)NCc1ccco1)S(C)(=O)=O` the activity change, less the hit threshold was -12.1%. With `Cc1cccc(/C=N/NC(=O)c2cc(Br)ccc2O)n1` the activity change, less the hit threshold was 0.2% (active). For `CC(=O)Oc1c(-c2ccco2)oc2ccccc2c1=O`, the activity change, less the hit threshold was 6.8% (active). `O=C(NCc1cccnc1)Nc1ccc2c(c1)OCO2` showed an activity change, less the hit threshold of -26%. `COCCn1c(SCC(=O)Nc2cc(C)cc(C)c2)nc2ccccc2c1=O` showed an activity change, less the hit threshold of -17.4%. `CCN(CC)S(=O)(=O)c1cc(OC)ccc1N=Nc1ccc(O)c2ncccc12` was tested, and the activity change, less the hit threshold was 44.8% (active). `CCc1c(C)nc(SC)n(CC#N)c1=O` showed an activity change, less the hit threshold of -14.4%. `CC(C)c1ccc(/C=N/n2c(COc3ccccc3)n[nH]c2=S)cc1` was tested, and the activity change, less the hit threshold was -16.5%. For `O=C(Nn1cnnc1)c1ccncc1`, the activity change, less the hit threshold was -10.9%. `Brc1ccc(C2=CC(c3ccco3)n3nnnc3N2)cc1` (configuration not stated) showed an activity change, less the hit threshold of -16.3%. With `O=C(NC(=S)Nc1ccc(N2CCCCC2)c(Cl)c1)c1cccs1` the activity change, less the hit threshold was -0.7%. With `CCCNC(=O)N1CCN(S(=O)(=O)c2ccc(C)cc2)CC1` the activity change, less the hit threshold was -17.2%. With `O=[N+]([O-])c1ccc(CSc2nnc(SCc3ccc(Cl)cc3)s2)cc1` the activity change, less the hit threshold was -10.9%. Work on `CCCn1c(SCC(=O)Nc2nc(-c3ccc(OC)cc3)cs2)nc2c1c(=O)n(C)c(=O)n2C` yielded an activity change, less the hit threshold of -16.4%. `Oc1c(N=NC(=S)Nc2ccccc2F)c2ccccc2n1Cc1ccccc1F` gave an activity change, less the hit threshold of -12.8%. With `Cc1ccccc1OC(=O)n1c(=S)oc2cc(Cl)ccc21` the activity change, less the hit threshold was 9.7% (active). `O=C(O)Cc1ccc(NC(=O)C2CC=CCC2C(=O)O)cc1` (configuration not stated) was tested, and the activity change, less the hit threshold was -17.7%. With `Cc1ccc(-c2noc(CCC(=O)NC3CCCC3)n2)cc1` the activity change, less the hit threshold was -9.6%. Work on `CC(=O)c1ccc(N2CCN(C(=O)Cc3ccccc3)CC2)c(F)c1` yielded an activity change, less the hit threshold of -28%. `COc1ccc(/C=C2\SC(c3ccc(C)cc3)=NC2=O)cc1OC` showed an activity change, less the hit threshold of -17.7%. For `O=C(NC(=S)N1CCCC(C(F)(F)F)C1)c1ccc(F)cc1` (configuration not stated), the activity change, less the hit threshold was 24.6% (active). For `Cc1ccc(C2=NN(C(=O)CCCC(=O)O)C(c3ccc4c(c3)OCO4)C2)cc1` (configuration not stated), the activity change, less the hit threshold was -16.6%. In the case of `O=C(OCC(=O)N1CCOCC1)c1ccc(Cl)cc1[N+](=O)[O-]`, the activity change, less the hit threshold is reported as -13.6%. For `CC(=O)N1c2ccc(N=Cc3cc(Br)cc(Br)c3O)cc2CC1C` (configuration not stated), the activity change, less the hit threshold was 0.4% (active). With `CCC1(C)Cc2c(sc3[nH]c(=S)n(Cc4ccccc4)c(=O)c23)CO1` (configuration not stated) the activity change, less the hit threshold was 48.6% (active). For `COc1ccc(C(C(=O)NC(C)(C)C)N(C(=O)CCC(=O)Nc2cc(C)on2)c2cccc(F)c2)cc1` (configuration not stated), the activity change, less the hit threshold was -14.9%. With `NS(=O)(=O)c1ccc(NC(=O)c2ccc(S(=O)(=O)N3CCc4ccccc43)cc2)cc1` the activity change, less the hit threshold was -7.3%. `CC(/C=C1\SC(=S)N(NS(=O)(=O)c2ccc(C)cc2)C1=O)=C\c1ccccc1` was tested, and the activity change, less the hit threshold was 8.8% (active). `Cc1nc2n(n1)CC(O)CS2` (configuration not stated) showed an activity change, less the hit threshold of -16.3%. With `O=S(=O)(Nc1ccc(O)c2ccccc12)c1ccc(F)cc1` the activity change, less the hit threshold was -19.8%. `C=CCc1cccc(C2Nc3ccccc3C(=O)N2O)c1O` (configuration not stated) showed an activity change, less the hit threshold of -12.4%. `O=C(N/N=C/c1ccc(OC(F)F)cc1)C1=COCCO1` showed an activity change, less the hit threshold of -10.9%. `COc1ccc(-c2ccc(/C=N/NC(=O)c3cccnc3)o2)c([N+](=O)[O-])c1` gave an activity change, less the hit threshold of -11.4%. With `COCCn1c(=S)[nH]c2sc3c(c2c1=O)CCCC3` the activity change, less the hit threshold was 31.9% (active). `O=C(O)c1cccc(C(=O)Nc2cccc(NC(=O)C3CCCO3)c2)c1` (configuration not stated) gave an activity change, less the hit threshold of -21.4%. `Cc1ccc(-n2ncc3c2CCCC3NC(=O)c2csnn2)cc1C` (configuration not stated) was tested, and the activity change, less the hit threshold was -24.7%. Molecule `COc1ccc(-c2nc(-c3ccccn3)ncc2S(C)(=O)=O)cc1` has an activity change, less the hit threshold of -15.6%. With `O=C(Nc1ncc(Br)s1)C(Cc1ccccc1)n1cccc1` (configuration not stated) the activity change, less the hit threshold was -5.9%. `CC(=O)c1c(C)c2c(n1CCN(C)C)CCCC2` gave an activity change, less the hit threshold of -11.1%. For `CCc1ccc(S(=O)(=O)NC(=S)NC2CCCCC2)cc1`, the activity change, less the hit threshold was 52.3% (active). `COc1ccc(S(=O)(=O)N2CCN(C(=O)CNC(=O)c3ccc4c(c3)OCO4)CC2)cc1` showed an activity change, less the hit threshold of -12.9%. Work on `CCOC(=O)c1c(SCC(=O)Nc2nc(C)cs2)nc(=O)[nH]c1C` yielded an activity change, less the hit threshold of -17.9%. `Nc1nonc1-n1nnc(C(=O)N/N=C/c2cccc(Cl)c2Cl)c1CN1CCCC1` gave an activity change, less the hit threshold of -9.3%. `C/C(=N/NC(=S)Nc1cccc(C)c1)c1cccc([N+](=O)[O-])c1` was tested, and the activity change, less the hit threshold was -13.2%. `O=[N+]([O-])c1ccc(Nc2ccccc2F)nc1` gave an activity change, less the hit threshold of -2.6%. In the case of `COc1ccc(C(=O)O/N=C(\N)c2ccccn2)cc1[N+](=O)[O-]`, the activity change, less the hit threshold is reported as -10.2%. Work on `COC(=O)c1ccc(NC(=S)NC(=O)c2c(-c3ccccc3)noc2C)cc1` yielded an activity change, less the hit threshold of -19.6%. With `CCOC(=O)c1sc(NC(=S)NC(=O)c2cccc(OC)c2)nc1C` the activity change, less the hit threshold was 4.7% (active). `COc1ccc(Cn2c(O)cc(=O)[nH]c2=O)cc1` gave an activity change, less the hit threshold of -20.5%. `O=C(c1ccc(CS(=O)c2cccc(Cl)c2)o1)N1CCCCCC1` (configuration not stated) showed an activity change, less the hit threshold of -25.8%. With `Fc1ccc(NC(=S)Nc2nccs2)cc1` the activity change, less the hit threshold was 1.8% (active). With `O=C(CN1C(=O)NC(Cc2ccccc2)C1=O)Nc1ccccc1OC(F)F` (configuration not stated) the activity change, less the hit threshold was -20.5%. In the case of `COc1ccc(OC)c(NC(=O)C(=O)NNC(=O)C23CC4CC(CC(C4)C2)C3)c1`, the activity change, less the hit threshold is reported as 96.2% (active). With `O=[N+]([O-])c1ccc(-c2ccc(/C=N/n3cnnc3)o2)c(Br)c1` the activity change, less the hit threshold was -11.4%. For `COc1cccc(/C=N/n2c(SC)nnc2-c2ccccc2)c1O`, the activity change, less the hit threshold was 2.8% (active). With `Cc1cccc(NC(=S)NC(=O)c2ccc(Br)o2)c1` the activity change, less the hit threshold was 46.1% (active). With `O=C1NCC(=O)N2C(c3ccccc3)c3[nH]c4ccccc4c3C[C@@H]12` (some centres not stated) the activity change, less the hit threshold was -11.9%. Molecule `Cc1ccc(-c2onc3ccc(Cl)cc23)cc1` has an activity change, less the hit threshold of -16.5%. With `Cc1ccc(/C=C/C(=O)c2ccccc(=O)c2O)cc1C` the activity change, less the hit threshold was 28.9% (active). `Cc1ccc(Cl)cc1NC(=S)N/N=C/c1cccc2ccccc12` gave an activity change, less the hit threshold of -24.4%. In the case of `Oc1c(Cl)cc(Cl)cc1C=Nc1ccc(Br)cc1`, the activity change, less the hit threshold is reported as 38.8% (active). `COc1ccc(NC(=S)Nc2ccccn2)cc1` gave an activity change, less the hit threshold of -16.1%. With `Cc1cccc(NC(=S)NC(=O)c2ccco2)c1C` the activity change, less the hit threshold was 54.7% (active). `COc1ccc(C(=O)CSc2nnc3ccc(-c4ccccn4)nn23)cc1` was tested, and the activity change, less the hit threshold was -17.4%. In the case of `CCOC(=O)N1CCN(C(=O)COC(=O)c2cc(Cl)c(O)c(Cl)c2)CC1`, the activity change, less the hit threshold is reported as -13.4%. With `Cc1cc(NC(=O)CSc2nc(C3CC3)nc3sc(C)c(C)c23)no1` the activity change, less the hit threshold was 19.9% (active). Work on `COc1cc(/C=C2/C(=O)NN(c3ccc(Cl)c(Cl)c3)C2=O)cc([N+](=O)[O-])c1O` yielded an activity change, less the hit threshold of -18.7%. `Nc1ncnc(Oc2cccc3cccnc23)c1[N+](=O)[O-]` was tested, and the activity change, less the hit threshold was -25.4%. With `COc1ccc(-c2csc(NC(=S)NC(=O)c3cccs3)n2)cc1OC` the activity change, less the hit threshold was -5.3%. Work on `CC(=O)C1=C(C)NC(=O)NC1/C=C/c1ccccc1` (configuration not stated) yielded an activity change, less the hit threshold of -23%. `COc1ccc(NS(=O)(=O)c2ccc3ccccc3c2)c2ncccc12` was tested, and the activity change, less the hit threshold was -12.6%. `OCCN1CCN(c2ncnc3c2sc2nc(N4CCOCC4)c4c(c23)CCC4)CC1` was tested, and the activity change, less the hit threshold was -19.1%. For `CC(CCc1ccccc1)NC(=S)NC(=O)c1ccco1` (configuration not stated), the activity change, less the hit threshold was 15.2% (active). Work on `Cc1cccc(OCC(=O)NCc2nc(-c3ccccc3)no2)c1` yielded an activity change, less the hit threshold of -17.2%. Molecule `O=C(NCCOC(=O)c1ccc([N+](=O)[O-])cc1)c1cccnc1` has an activity change, less the hit threshold of -12.2%. `COc1cc(OC)cc(-c2nc3ccccc3c(=O)n2OC(=O)c2ccc(Br)cc2)c1` was tested, and the activity change, less the hit threshold was -12.9%. `COCCNC(=O)C(=O)N/N=C/c1ccc(C(=O)OC)cc1` was tested, and the activity change, less the hit threshold was -24.8%. With `CCCCNC(=O)c1onc(CSc2nc3ccccc3[nH]2)c1C(=O)NCCCC` the activity change, less the hit threshold was -19%. In the case of `O=C(NC(=S)NNC(=O)[C@H]1C[C@@H]1c1ccccc1)c1cccc(F)c1`, the activity change, less the hit threshold is reported as -30.9%. `CC(C)C(=O)Nc1ccc(NC(=O)CCc2ccccc2)cn1` gave an activity change, less the hit threshold of -23.2%. `NC(=O)C1CCN(C(=O)CCC(=O)c2ccc(F)cc2)CC1` was tested, and the activity change, less the hit threshold was -12.6%. Work on `Cc1ccc(-c2cccc(C3CC=CC4C3C(=O)N(Cc3ccccc3)C4c3ccc4ccccc4c3)c2)cc1` (configuration not stated) yielded an activity change, less the hit threshold of -15.4%. `Cc1nn(CCC#N)c2nc(-c3ccccc3)cc(C(F)(F)F)c12` gave an activity change, less the hit threshold of -22.2%. Molecule `O=C(N/N=C\c1coc2ccccc2c1=O)c1ccco1` has an activity change, less the hit threshold of -15.7%. Molecule `Oc1ccc(N=Nc2ccccc2-c2nn[nH]n2)c(O)c1` has an activity change, less the hit threshold of -0.7%. `O=C(O)COc1ccccc1/C=C1\SC(=S)N(NC(=O)c2ccccc2O)C1=O` gave an activity change, less the hit threshold of -12.9%. In the case of `COC(=O)c1ccc(-n2c(C)nc(=O)c(-c3ccccc3)c2C)cc1`, the activity change, less the hit threshold is reported as -13.8%. `Cc1ccc(C(C(=O)NC(C)(C)C)N(Cc2cccnc2)C(=O)C(=O)NC2CCCCC2)o1` (configuration not stated) showed an activity change, less the hit threshold of -14.6%. For `O=C(CN1C(=O)c2cccc3cccc1c23)Nc1cccnc1`, the activity change, less the hit threshold was -28.6%.
